This note sets out measurements from article PMC5540273 (PLoS ONE, 2017).
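Also: KINOMEscan kinase panel screen.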

The assay deals with CLK1. Particulars: concentration: 1 μM, replicates: in singlicate; n = 1.
Regarding `COc1cc(Nc2nccc(N3CCC(NC(=O)Nc4cc(C)ccc4C)C3)n2)cc(OC)c1OC` (stereo not drawn) [GSK1379762], the “%Inh” value is 32%. Under `CC(=O)Nc1nc2cnc(Nc3cc(NC(=O)c4cccc(CCC#N)c4)ccc3C)nc2s1` stands 0%. As to `Cc1cc(N2Cc3ccccc3C2)nc(Nc2ccc(S(=O)(=O)N3CCOCC3)cc2)n1.Cl` [GSK1669917], the “%Inh” value stood at 9%. Under `Cc1cccc(-c2nc(C)cc(Nc3ccncc3)n2)n1` [GSK257997] stands 13%.

Turning to `O=c1cc(N2CCOCC2)nc2n(Cc3cccc(Cl)c3Cl)ccn12` [GSK2286295], the “%Inh” value is reported as 64%. The value for `Cc1cc(-c2ccc3c(c2)CC[C@@H](N[C@@H](C)c2ccccc2)C3)cnc1N.Cl` [GW412617] was 13%. In the case of `COc1ccccc1CNC(=O)c1cc(C(=O)c2ccccc2C)c[nH]1` [GSK364507], the “%Inh” value is reported as 17%. Under `Cc1cccc(-c2nc(Nc3cccc(C(N)=O)c3)c3ccccc3n2)n1` [GW876019] stands 18%. The value for `Cc1csc(-c2nc(Nc3ccncc3)c3ccccc3n2)n1` [GW869640] was 15%; that for `CS(=O)(=O)c1ccc(-c2nc3n(c2-c2ccncc2)CCC3)cc1` [SKF-105942] was 11%. The value for `Nc1ncnc2[nH]c(-c3ccccc3)nc12` [AH5015] was 67%. Consider `Cc1cccc(-c2nc(Nc3ccncc3)c3ccccc3n2)n1` [GW855857], for which the “%Inh” value is recorded as 10%. For the compound `COC(=O)c1c(-c2ccccc2)c2cc(OC)ccc2c(=O)n1Cc1ccccc1`, the “%Inh” value was found to be 0%. Under `Cc1c(Cn2ccn3c(=O)cc(N4CCOCC4)nc23)cccc1C(F)(F)F` [GSK2289044] stands 33%; under `COc1ccc(Nc2nccc(-c3cccc(NC(=O)c4cc5cc(F)ccc5[nH]4)c3)n2)cc1` [GSK1229782], 33%. Under `O=C(O)COc1ncnc2cc(-c3ccc4[nH]ncc4c3)sc12` stands 76%; under `Cc1ccc(-c2cc(-c3c[nH]nc3-c3ccccn3)ccn2)cc1` [GW684088], 14%. The value for `Cc1c(O)cccc1Nc1ccnc2ccc(C(F)(F)F)cc12.Cl` [GW466413] was 22%. Turning to `CS(=O)(=O)c1ccc(-c2c(-c3ncn[nH]3)sc(N3CCOCC3)c2C#N)cc1`, the “%Inh” value was 5%. The value for `Fc1cccc(COc2nnc(-c3ccc4c(c3)CCO4)o2)c1` was 32%; that for `COc1cc2ncnc(Nc3ccc4nc(-c5ccccc5)[nH]c4c3)c2cc1OC.Cl` [GW282450] was 14%.
